The source of these data is PubChem BioAssay AID720553 (National Center for Advancing Translational Sciences (NCATS), 2013).

The structures appear in SMILES notation. In all, about 340,000 compounds went through this assay and about 3,300 (0.97%) were called active.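 Rule for the calls: active = maximum activity change below -70%; inconclusive = maximum activity change from -70% to -50%; inactive = maximum activity change above -50%.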 The sample as a whole holds a higher share of actives than the screen did.
% is set by controls: 0 for no effect and ±100 for the full control effect.

The test relates to Potassium voltage-gated channel subfamily H member 2, brain isoform KCNH2 3.1 (human). The experiment in a line: qHTS for Inhibitors of KCHN2 3.1: Mutant qHTS. To be noted: U2OS KCNH2 3.1, thallium flux FluxOr; active compounds read low. The gist of the method: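 Normalized rate constant (relative to positive and negative DMSO controls) derived from a 2 min kinetic fluorescence read after stimulation; U2OS cells expressing the 3.1 isoform via virus at 1.77 x 10^8 /mL.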
For `Cc1ccc(C(CNC(=O)Nc2cccc(C)c2)N2CCN(C)CC2)cc1` (stereo unspecified), the activity change was 3.75% (inactive).
Take `CCc1ccc(NC(=O)CN2CCC(C(=O)c3ccc(OC)cc3)CC2)cc1`: the activity change is -75.5% (active).
On to `CCCC(NC(=O)c1ccccc1)c1nc2ccccc2n1Cc1ccc(C(=O)OC)o1` (stereo unspecified), for which the activity change was -82% (active).
With `CC(C)(C)n1nnnc1C(c1ccc(Cl)cc1)N1CCSCC1` (stereo unspecified), the activity change was -3.03% (inactive).
On to `CCN(CC)C(=O)C1=C(C)N(Cc2ccc(F)cc2)C(=O)C(CC(=O)NC2CCCC2)C1` (stereo unspecified), for which the activity change is -23.9% (inactive).
With `CC1CCC2(CC1)NC(=O)N(CC(=O)NCc1ccco1)C2=O` (stereo unspecified), the activity change is 15.5% (inactive).
For the compound `O=C(Nc1ccc(Cl)cn1)c1ccccc1-c1ccccc1`, the activity change was -14.9% (inactive).
The value for `C[C@@H]1CN([C@@H](C)CO)C(=O)CCCn2nncc2CO[C@H]1CN(C)Cc1ccc(C(F)(F)F)cc1` was 15.2% (inactive); that for `C#CCOCCOCCOCCNc1nc(N2CCN(C(=O)C(Cc3ccc(O)cc3)n3cc(C(N)CC(C)C)nn3)CC2)nc(N2CCN(C(=O)C(Cc3ccc(O)cc3)n3cc(C(N)C(C)CC)nn3)CC2)n1` (stereo unspecified) was -9.18% (inactive); that for `CC1CCN(C(=O)CSc2nnc(-c3ccco3)n2N)CC1` was 13.4% (inactive).
On to `COc1ccc(NC(=O)CN(C)C(=O)c2cccc(S(=O)(=O)N3CCN(c4ccccc4)CC3)c2)cc1`, for which the activity change was -101% (active).
In the case of `O=C(Nc1ccncc1)c1c(F)cccc1F`, the activity change was -70.9% (active).
Turning to `CC(C)c1cc(C(=O)NC2CCCCCC2)c2ccccc2n1`, the activity change is 2.17% (inactive).
The value for `O=C(C1CCCO1)N1CCN(C(=O)C23CC4CC(CC(C4)C2)C3)CC1` (stereo unspecified) was 3.39% (inactive); that for `CCOC(=O)CC1C(=O)NCCN1C(=O)COc1ccc(Br)cc1C` (stereo unspecified) was 3.78% (inactive); that for `COC(=O)c1ccc(N2CCOCC2)c(NC(=O)c2ccc(Br)o2)c1` was -2.48% (inactive).
Turning to `CC(C)Oc1ccc(CCc2n[nH]c(=S)n2Cc2ccccc2)cc1`, the activity change is 3.01% (inactive).
Regarding `CCOc1ccc(NC(=O)CN(C)C(=O)c2cccc(S(=O)(=O)N3CCCC3)c2)cc1OCC`, the activity change is 0.537% (inactive).
The value for `C[C@H]1CN([C@@H](C)CO)C(=O)CCCn2cc(nn2)CO[C@@H]1CN(C)C(=O)Nc1ccccc1` was 13.1% (inactive); that for `O=C(CSc1nc2[nH]ncc2c(=O)n1-c1ccccc1)N1CCCc2ccccc21` was -184% (active); that for `CN(C(=O)c1cccc(NC(=O)Cc2cccc([N+](=O)[O-])c2)c1)C1CCCCC1` was 18.4% (inactive).
In the case of `C[C@H]1CN([C@@H](C)CO)C(=O)CCCn2cc(nn2)CO[C@@H]1CN(C)S(=O)(=O)c1cccc(C#N)c1`, the activity change was -14.5% (inactive).
In the case of `CCCCN1C(N)=NC[C@@H]1Cc1ccccc1`, the activity change is 12.8% (inactive).
On to `COc1ccccc1C(c1nnnn1C(C)(C)C)N1CCN(Cc2ccccc2)CC1` (stereo unspecified), for which the activity change is 5% (inactive).
On to `C#CCOCCOCCOCCNc1nc(N2CCN(C(=O)[C@H](CCC(=O)O)n3cc(C(N)CO)nn3)CC2)nc(N2CCN(C(=O)[C@H](Cc3ccc(O)cc3)n3cc(C(N)[C@H](C)CC)nn3)CC2)n1` (stereo partly specified), for which the activity change is -12.3% (inactive).
As to `O=C(NCCS(=O)(=O)N1CCN(c2ccccc2)CC1)c1cc(=O)c2ccccc2o1`, the activity change is 5.39% (inactive).
Take `Cc1ccc(NC(=O)c2ccco2)cc1`: the activity change is 4.6% (inactive).
With `Cc1ccc(-c2ccc(C3=CC(=O)CC(C)(C)C3=O)cc2)cc1` the figure was -9.04% (inactive).
As for `COCCCn1c(=O)/c(=C/c2ccccc2OC(C)C)s/c1=C(\C#N)C(=O)Nc1ccc(C(=O)O)cc1`, the activity change is 1.1% (inactive).
For the compound `CCCc1nn2c(=O)cc(CSCC(=O)Nc3cccc(C)c3)nc2s1`, the activity change was -91.5% (active).
`CC(=O)Nc1c(-c2ccc(C)cc2)nc2ccc(Cl)cn12`: the activity change was 2.86% (inactive).
For `COc1ccc(NC(=O)CN(C)C(=O)c2cc(C)oc2C)cc1`, the activity change was -19.2% (inactive).
Take `CCOc1ccc(NC(=O)CN2CCN(CC(=O)Nc3ccc(OC)cc3)CC2)cc1`: the activity change was -89.9% (active).
As to `O=C(Nc1nnc(-c2ccccc2)o1)c1cc(-c2cccs2)nc2ccccc12`, the activity change was -3.38% (inactive).
As to `Cc1ccccc1S(=O)(=O)N1[C@@H](c2cccc(Cl)c2)C(C(=O)O)=CC[C@H]1c1ccc(Cl)cc1`, the activity change was 10% (inactive).
Consider `CCCCCCN1C[C@H](O)[C@@H](n2cc(C3CC3)nn2)C[C@@H]1c1ccc(Cl)cc1`, for which the activity change was -39.7% (inactive).
With `Cc1noc(C)c1NC(=O)N(C)C[C@@H]1Oc2cc(Br)ccc2S(=O)(=O)N([C@@H](C)CO)C[C@H]1C` the figure was -17.2% (inactive); with `COc1ccc(C[C@H]2CN3C(=NC[C@H]3C)N2CCNC(=O)CCC2CCCCC2)cc1`, -109% (active); with `CC1(C(=O)OCC(=O)Nc2ncc(Cl)cc2Cl)CC1(Cl)Cl` (stereo unspecified), 0.747% (inactive).
Take `N#Cc1ccc(C2=CC(=O)C[C@H](c3ccc(Cl)cc3)C2)cc1`: the activity change is -83.2% (active).
Turning to `CCOc1cc(/C=N/NC(=O)CN2CCCCC2)ccc1O`, the activity change was 1.68% (inactive).
As for `CCC(O)C1CCN(Cc2cn(-c3ccc(OC)cc3)nc2-c2cccc(F)c2)CC1` (stereo unspecified), the activity change is -90.7% (active).
As for `Cc1nc2nc[nH]n2c(=O)c1NC(=O)c1cccc(OCC(C)C)c1`, the activity change is -182% (active).
Turning to `N#Cc1ccc(OCC(=O)Nc2nc(-c3ccccn3)cs2)cc1`, the activity change is 6.83% (inactive).
The value for `CC1CN(C(=O)CCC(=O)NC2CCN(Cc3ccccc3)CC2)c2ccccc2O1` (stereo unspecified) was -0.725% (inactive); that for `O=C(NCCCN1CCN(c2ccc(F)cc2)CC1)Nc1ccc([N+](=O)[O-])cc1` was -86.7% (active); that for `CC(OC(=O)c1ccc(NC(=O)CC#N)cc1)C(=O)Nc1ccc(S(=O)(=O)N2CCCC2)cc1` (stereo unspecified) was 8.99% (inactive).
Take `C=CCOc1cccc(C2C(C(=O)c3ccc(C)o3)=C(O)C(=O)N2CCN2CCOCC2)c1` (stereo unspecified): the activity change is -2.42% (inactive).
For `Nc1ccc2nc3c(=O)[nH]c(=S)[nH]c3nc2c1`, the activity change is -92.4% (active).
Take `CC(=O)Nc1ccc(C=CC(=O)c2ccc([N+](=O)[O-])cc2)cc1`: the activity change was -4.78% (inactive).
With `CC(C)C1C2=C(CC(C)(C)CC2=O)ON1c1ccccc1` (stereo unspecified) the figure was -4.1% (inactive).
With `O=C(O)CCCN1C(=O)c2ccccc2Sc2ncccc21` the figure was -3.66% (inactive); with `Cn1cc(CN2CCC(C(O)CCc3ccccc3)CC2)c(-c2ccccc2F)n1` (stereo unspecified), -8.61% (inactive); with `O=C(COC(=O)Cc1ccc(Cl)cc1Cl)NCc1ccco1`, -13.7% (inactive).
As to `O=C(CN1CCCCC1)Nc1ccccc1C(=O)NC1CC1`, the activity change was -2.8% (inactive).
Take `C=CCn1c(SCC(=O)NC23CC4CC(CC(C4)C2)C3)nc(O)cc1=O`: the activity change is 30.9% (inactive).
Take `COc1ccc(NC(=O)CN2C(=O)NC(C)(c3ccccc3)C2=O)cn1` (stereo unspecified): the activity change is -3.34% (inactive).
On to `CC1=C(C(=O)N2CCOCC2)CC(CC(=O)NCc2ccco2)C(=O)N1Cc1ccc(F)cc1` (stereo unspecified), for which the activity change is -24.5% (inactive).
For the compound `Cc1cc(OCC(=O)NCC(O)c2ccccc2)c2c(C)c(C)c(=O)oc2c1` (stereo unspecified), the activity change is 29.5% (inactive).
The value for `Cc1ccc([C@H]2N[C@]3(CCCN(Cc4ccccc4)C3=O)[C@H]3C(=O)N(Cc4ccccc4)C(=O)[C@@H]23)cc1` was 4.9% (inactive); that for `CC(C)CC1C(=O)N(Cc2cn(CC3CCCCC3)nn2)CCS(=O)(=O)N1Cc1ccc(-c2ccc(Cl)cc2)cc1` (stereo unspecified) was 4.02% (inactive).
For the compound `CCCNC(=O)C1CC(=O)N(c2ccc(OCc3ccccc3)cc2)C1` (stereo unspecified), the activity change was -2.11% (inactive).
For the compound `CSCCC(NC(=O)COc1ccccc1)C(=O)OCCOc1ccc(Br)cc1` (stereo unspecified), the activity change is -21.4% (inactive).
Turning to `Cc1cc(C)c2cc(C#N)c(N3CCNCC3)nc2c1`, the activity change is 15.5% (inactive).
With `C=CCn1c(SCC(=O)NC)nnc1C12CC3CC(CC(C3)C1)C2`, the activity change is -75% (active).
With `Cc1ccc(CN2CCC(n3nccc3NC(=O)CCCc3ccccc3)CC2)o1`, the activity change is 3.89% (inactive).
Take `CCn1c(SCC(=O)N2CCCC2=O)nc2ccccc21`: the activity change is 9.56% (inactive).
The value for `O=S(=O)(Nc1ccccc1Br)c1cccs1` was 8.03% (inactive); that for `O=C1CC[C@@H](C(=O)N2CSC[C@@H]2C(=O)Nc2ccc(C(F)(F)F)cc2)N1` was 0.48% (inactive).
With `Cc1cccc(NC(=O)CSCC(=O)Nc2nnc(C3CC3)s2)c1` the figure was -6.65% (inactive); with `COCOCCn1cc(CN2CCS(=O)(=O)N(Cc3ccc(-c4ccccc4)cc3)C(CC(C)C)C2=O)nn1` (stereo unspecified), -28.9% (inactive); with `C=CCNC(=O)COC(=O)c1ccccc1C(=O)N(C)C1CCCCC1`, -110% (active).
`CCOC(=O)c1cc(-c2sc(NC(=O)c3ccccc3)nc2C)n(Cc2ccccc2)n1`: the activity change was -4.02% (inactive).
In the case of `O=C(NCCc1ccccc1)/C(=C\c1ccc([N+](=O)[O-])cc1)NC(=O)c1ccccc1`, the activity change was -33.9% (inactive).
Regarding `Cc1ccccc1-c1ccc2c(c1)O[C@@H](CN(C)Cc1ccc(C(=O)O)cc1)[C@@H](C)CN([C@H](C)CO)S2(=O)=O`, the activity change was 16.7% (inactive).
The value for `CC(=O)c1ccc(OCC(=O)N(C)C2CCS(=O)(=O)C2)cc1` (stereo unspecified) was -6.59% (inactive); that for `C/C(=C\c1ccco1)CN1CCC(N2CCC(C(=O)N3CCOCC3)CC2)CC1` was -81.6% (active); that for `O=C(Nc1ccccc1-c1ccccc1)c1cccs1` was 3.41% (inactive).
For the compound `CC(Sc1nnc(CNC(=O)c2ccccc2F)n1C)C(=O)Nc1nccs1` (stereo unspecified), the activity change is -211% (active).
With `OC(COc1ccccc1)CN1CCN(c2cccc(Cl)c2)CC1` (stereo unspecified) the figure was -33.9% (inactive); with `O=C(COC(=O)c1cccc(Cl)c1)Nc1ccc2[nH]c(=O)[nH]c2c1`, -16.7% (inactive).
